Reference: the supplement of paper PMC8728848
The entries come from a sample that favours the strongest signals as a whole.

What was measured:
Test in all cases: glycan array binding signal (z-score within array); higher = stronger binding
Conditions in all cases: glycan notation: IUPAC condensed, linker removed
[1] = target: Fuc(a1-2)Gal(b1-3)GalNAc(a1-3)[Fuc(a1-2)]Gal(b1-4)Glc
How it was run: (§1)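 Glycan array data were curated from 3228 arrays in the Consortium for Functional Glycomics database and kept only where the protein sequence was available. Glycan names were converted to IUPAC-condensed notation, and columns mapping to the same glycan were averaged. The binding signal is a within-array Z-score, averaged across arrays of the same protein sequence at different concentrations or buffers and across linkers. Negative Z-scores can be read as non-binding.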

[2] = target: Fuc(a1-2)Gal(b1-4)Fuc(a1-3)]GlcNAc(b1-2)Man(a1-3)[Fuc(a1-2)Gal(b1-4)[Fuc(a1-3)]GlcNAc(b1-2)Man(a1-6)]Man(b1-4)GlcNAc(b1-4)GlcNAc
How it was run: as §1

[3] = target: Fuc(a1-2)Gal(b1-4)[Fuc(a1-3)]GlcNAc(b1-2)Man(a1-3)[Fuc(a1-2)Gal(b1-4)[Fuc(a1-3)]GlcNAc(b1-2)Man(a1-6)]Man(b1-4)GlcNAc(b1-4)[Fuc(a1-6)]GlcNAc
How it was run: as §1

[4] = target: Fuc(a1-2)Gal(b1-4)[Fuc(a1-3)]GlcNAc(b1-3)Gal(b1-4)[Fuc(a1-3)]GlcNAc(b1-3)Gal(b1-4)[Fuc(a1-3)]GlcNAc
How it was run: as §1

Fuc(a1-2)Gal6S(b1-4)Glc = target: Fuc(a1-2)Gal6S(b1-4)Glc
How it was run: as §1

[5] = target: Fuc(a1-2)[Gal(a1-3)]Gal(b1-3)GalNAc(b1-3)Gal(a1-4)Gal(b1-4)Glc
How it was run: as §1

[6] = target: Fuc(a1-2)[Gal(a1-3)]Gal(b1-4)[Fuc(a1-3)]Glc
How it was run: as §1

[7] = target: Fuc(a1-2)[Gal(a1-3)]Gal(b1-4)[Fuc(a1-3)]GlcNAc
How it was run: as §1

[8] = target: Fuc(a1-2)[GalNAc(a1-3)]Gal(b1-3)GlcNAc(b1-3)GalNAc
How it was run: as §1

[9] = target: Fuc(a1-2)[GalNAc(a1-3)]Gal(b1-4)Glc
How it was run: as §1

Fuc(a1-3)GlcNAc = target: Fuc(a1-3)GlcNAc
How it was run: as §1

[10] = target: Fuc(a1-3)[Gal(b1-4)]GlcNAc6S
How it was run: as §1

Gal(b1-3)Gal(b1-4)GlcNAc = target: Gal(b1-3)Gal(b1-4)GlcNAc
How it was run: as §1

[11] = target: Gal(b1-3)GlcNAc(a1-6)Gal(b1-4)GlcNAc
How it was run: as §1

[12] = target: Gal(b1-3)GlcNAc(b1-6)GalNAc
How it was run: as §1

[13] = target: Gal(b1-4)GlcNAc(b1-2)Man(a1-3)[Gal(b1-4)GlcNAc(b1-2)Man(a1-6)]Man(b1-4)GlcNAc(b1-4)[Fuc(a1-6)]GlcNAc
How it was run: as §1

[14] = target: Gal(b1-4)GlcNAc(b1-3)Gal(b1-4)GlcNAc
How it was run: as §1

[15] = target: Gal(b1-4)GlcNAc(b1-3)Gal(b1-4)GlcNAc(b1-3)Gal(b1-4)GlcNAc(b1-2)[Gal(b1-4)GlcNAc(b1-3)Gal(b1-4)GlcNAc(b1-3)Gal(b1-4)GlcNAc(b1-6)]Man(a1-6)[Gal(b1-4)GlcNAc(b1-3)Gal(b1-4)GlcNAc(b1-3)Gal(b1-4)GlcNAc(b1-2)Man(a1-3)]Man(b1-4)GlcNAc(b1-4)[Fuc(a1-6)]GlcNAc
How it was run: as §1

[16] = target: Gal(b1-4)GlcNAc(b1-3)Gal(b1-4)GlcNAc(b1-3)Gal(b1-4)GlcNAc(b1-3)Gal(b1-4)GlcNAc(b1-2)Man(a1-3)[Gal(b1-4)GlcNAc(b1-3)Gal(b1-4)GlcNAc(b1-3)Gal(b1-4)GlcNAc(b1-3)Gal(b1-4)GlcNAc(b1-2)Man(a1-6)]Man(b1-4)GlcNAc(b1-4)GlcNAc
How it was run: as §1

[17] = target: Gal(b1-4)GlcNAc(b1-3)GalNAc
How it was run: as §1

Gal(b1-4)GlcNAc6P = target: Gal(b1-4)GlcNAc6P
How it was run: as §1

[18] = target: Gal3S(b1-4)[Fuc(a1-3)]Glc6S
How it was run: as §1

GlcA(b1-6)Gal = target: GlcA(b1-6)Gal
How it was run: as §1

[19] = target: GlcNAc(a1-3)Gal(b1-4)GlcNAc
How it was run: as §1

[20] = target: GlcNAc(a1-4)Gal(b1-4)GlcNAc(b1-3)Gal(b1-4)Glc
How it was run: as §1

[21] = target: GlcNAc(b1-2)Man(a1-3)[GlcNAc(b1-4)][GlcNAc(b1-2)Man(a1-6)]Man(b1-4)GlcNAc(b1-4)GlcNAc
How it was run: as §1

[22] = target: GlcNAc(b1-2)[GlcNAc(b1-4)]Man(a1-3)[GlcNAc(b1-4)][GlcNAc(b1-2)[GlcNAc(b1-6)]Man(a1-6)]Man(b1-4)GlcNAc(b1-4)GlcNAc
How it was run: as §1

[23] = target: GlcNAc(b1-3)Gal(b1-4)GlcNAc(b1-2)Man(a1-3)[GlcNAc(b1-3)Gal(b1-4)GlcNAc(b1-2)Man(a1-6)]Man(b1-4)GlcNAc(b1-4)[Fuc(a1-6)]GlcNAc
How it was run: as §1

B1: LlpA (Arthrobacter sp) (protein)
chain: MGSSHHHHHHSSGLVPRGSHMTLHPETALRPGAAATSPNSRYRLLYQTDGNLVLYGPDGPLWDSGTNGHGAGACIMQADGNLVLYGPNDEYVWDTETDNNPGSRLVIQDDGNAVIYRPDGSPLWATETCQPPGSADSHVLQSGSTLTPTHGIRSANGLYGLLYQTDGNLVFYGPDGPLWDSGTNGRGAGACIMQPDGNLVLYGPHDEYVWDTETDNNPGSRLVIQDDGNAVIYRPDGNPTWVTGTH
[1]
  glycan array binding signal (z-score): -0.605
[2]
  glycan array binding signal (z-score): 1.72
[3]
  glycan array binding signal (z-score): 1.97
[4]
  glycan array binding signal (z-score): -0.294
Fuc(a1-2)Gal6S(b1-4)Glc
  glycan array binding signal (z-score): 0.733
[5]
  glycan array binding signal (z-score): -0.344
[6]
  glycan array binding signal (z-score): -1.15
[7]
  glycan array binding signal (z-score): 0.864
[8]
  glycan array binding signal (z-score): 2.37
[9]
  glycan array binding signal (z-score): -0.96
Fuc(a1-3)GlcNAc
  glycan array binding signal (z-score): -0.654
[10]
  glycan array binding signal (z-score): 1.84
Gal(b1-3)Gal(b1-4)GlcNAc
  glycan array binding signal (z-score): 0.043
[11]
  glycan array binding signal (z-score): -0.211
[12]
  glycan array binding signal (z-score): -0.718
[13]
  glycan array binding signal (z-score): 1.04
[14]
  glycan array binding signal (z-score): -0.238
[15]
  glycan array binding signal (z-score): 0.644
[16]
  glycan array binding signal (z-score): -0.527
[17]
  glycan array binding signal (z-score): -0.295
Gal(b1-4)GlcNAc6P
  glycan array binding signal (z-score): 0.159
[18]
  glycan array binding signal (z-score): 2.1
GlcA(b1-6)Gal
  glycan array binding signal (z-score): 0.793
[19]
  glycan array binding signal (z-score): 0.79
[20]
  glycan array binding signal (z-score): 0.389
[21]
  glycan array binding signal (z-score): -0.798
[22]
  glycan array binding signal (z-score): -0.159
[23]
  glycan array binding signal (z-score): 0.596
